Source: PubChem BioAssay
Values without a mark were called inactive. Active and inactive are the calls of the source. No rule for the calls is given here.

How the values were obtained:
[1] = tested on: Botulinum neurotoxin type F light chain protease (Clostridium botulinum); assay: Clostridium botulinum type F light chain protease inhibitors, microsphere substrate cleavage, validation (AID 588459); conditions: multiplex microsphere protease substrate cleavage assay, flow cytometry; at 10 µM; stronger effect = higher value
[2] = target: Botulinum neurotoxin type A (Clostridium botulinum) (UniProt P0DPI0); assay: BoNT/A light chain protease inhibitors, biochemical, multiplex microsphere flow cytometry, validation set (AID 588460); conditions: at 10 µM, stronger effect = higher value
[3] = target: Lethal factor (Bacillus anthracis) (UniProt P15917); assay: Bacillus anthracis lethal factor inhibition, microsphere flow cytometry protease assay, validation at 10 µM (AID 588461); conditions: multiplex microsphere protease cleavage assay, stronger effect = higher value

Structure (SMILES): Cc1ccc(C(=O)Nc2ccc(O)cc2C(=O)O)cc1C
- inhibition [1]: 10.3%
- inhibition [2]: 2.6%
- inhibition [3]: 0.9%

Structure (SMILES): COc1ccc2[nH]c(=O)c3c(c2c1)OC(C)(C)C=C3
- inhibition [1]: 1.1%
- inhibition [2]: 0.3%
- inhibition [3]: -4.6%

Structure (SMILES): CCOC(=O)N1CCN(Cc2nc(Cc3cccc(F)c3)no2)CC1
- inhibition [1]: 1.3%
- inhibition [2]: 0%
- inhibition [3]: 3.3%

Structure (SMILES): CCc1cc(=O)oc2cc(C)c(CN3CCCC(C)C3)c(O)c12 (configuration not stated)
- inhibition [1]: 3.9%
- inhibition [2]: -0.1%
- inhibition [3]: -3.1%

Structure (SMILES): Cc1ccc2nc(N=C(N)N)nc(C)c2c1
- inhibition [1]: 3.2%
- inhibition [2]: -0.2%
- inhibition [3]: -12.1%

Structure (SMILES): CC(C(=O)O)c1cccc(C(=O)c2ccccc2)c1 (configuration not stated)
- inhibition [2]: -1.5%
- inhibition [3]: 5.8%

Structure (SMILES): CN1CCc2cccc3c2[C@H]1Cc1ccc(O)c(O)c1-3
- inhibition [2]: -6.5%
- inhibition [3]: -33.9%

Structure (SMILES): C[C@]12CC[C@@H]3c4ccc(O)cc4CC[C@H]3[C@@H]1C[C@@H](O)[C@@H]2O[C@@H]1O[C@H](C(=O)O)[C@@H](O)[C@H](O)[C@H]1O
- inhibition [1]: -1.9%
- inhibition [2]: 0.2%
- inhibition [3]: -6.5%

Structure (SMILES): O=C(NCCNc1ccc(Cl)cc1[N+](=O)[O-])c1cccnc1
- inhibition [1]: 0.4%
- inhibition [2]: -1.2%
- inhibition [3]: 2%

Structure (SMILES): COc1cccc(OC2OC3COC(C)(C)OC3C(O)C2NC(C)=O)c1 (configuration not stated)
- inhibition [1]: -0.8%
- inhibition [2]: 0.2%
- inhibition [3]: 0.5%

Structure (SMILES): CC12CCCCN1CCCc1c2[nH]c2ccccc12 (configuration not stated)
- inhibition [1]: -1.1%
- inhibition [2]: -0.2%
- inhibition [3]: -11.1%

Structure (SMILES): CCN(CC)CCNC(=O)c1ccc(N)cc1
- inhibition [3]: 2.4%

Structure (SMILES): CC(C)N1C(=O)/C(=C\c2nc3ccccc3c(=O)[nH]2)c2ccccc21
- inhibition [1]: -0.2%
- inhibition [2]: -0.6%
- inhibition [3]: -0.1%

Structure (SMILES): CN(C)CCCN1c2ccccc2CCc2ccc(Cl)cc21
- inhibition [2]: -0.7%
- inhibition [3]: -1.4%

Structure (SMILES): CC(C)(C)c1ccc(C(O)CCCN2CCC(C(O)(c3ccccc3)c3ccccc3)CC2)cc1 (configuration not stated)
- inhibition [2]: -2.5%
- inhibition [3]: -3.6%

Structure (SMILES): CC(C)OC(=O)C(C)(C)Oc1ccc(C(=O)c2ccc(Cl)cc2)cc1
- inhibition [3]: -0.7%

Structure (SMILES): C[C@]12CCC(=O)C[C@@H]1CC[C@@H]1[C@@H]2CC[C@]2(C)C=CC[C@@H]12
- inhibition [1]: 3.9%
- inhibition [2]: 0.7%
- inhibition [3]: -1.3%

Structure (SMILES): C[C@H](CS)C(=O)N1CCC[C@H]1C(=O)O
- inhibition [3]: -1.8%

Structure (SMILES): CC(=O)OCC1OC(n2ccc(=O)[nH]c2=O)C(O)C1O (configuration not stated)
- inhibition [1]: -0.4%
- inhibition [2]: 0.5%
- inhibition [3]: -5.3%

Structure (SMILES): CN1CCc2cccc3c2[C@@H]1Cc1ccc(O)c(O)c1-3
- inhibition [2]: -6.6%
- inhibition [3]: -53.3%

Structure (SMILES): O=C1CC2(CCCC2)CC(=O)N1CCCCN1CCN(c2ncccn2)CC1
- inhibition [2]: 0.2%
- inhibition [3]: 6.7%

Structure (SMILES): C/C(=N\N=C1\NC(=O)C(CC(=O)Nc2ccc(Cl)cc2)S1)c1ccco1 (configuration not stated)
- inhibition [1]: -0.1%
- inhibition [2]: 0.1%
- inhibition [3]: -0.2%

Structure (SMILES): CN(C)CCC(c1ccc(Cl)cc1)c1ccccn1 (configuration not stated)
- inhibition [2]: -0.2%

Structure (SMILES): CCc1cccc2c1NC1(CCCC1)CC2C (configuration not stated)
- inhibition [2]: -1.3%
- inhibition [3]: 167% (active)

Structure (SMILES): Nc1nc2c(ncn2COCCO)c(=O)[nH]1
- inhibition [3]: 0.4%

Structure (SMILES): Cc1nc(C)c(C)nc1C
- inhibition [1]: -1.1%
- inhibition [2]: -0.9%
- inhibition [3]: -9.1%

Structure (SMILES): O=C(O)CCNC(=O)c1ccccc1
- inhibition [3]: -7.3%

Structure (SMILES): Cc1nnc(SCC2=C(C(=O)O)N3C(=O)[C@@H](NC(=O)Cn4cnnn4)[C@H]3SC2)s1
- inhibition [3]: 0.6%

Structure (SMILES): COC(=O)c1ccc(-c2ncc(-c3cccc4ccccc34)o2)cc1
- inhibition [1]: -1.4%
- inhibition [2]: -1.3%
- inhibition [3]: 4.9%

Structure (SMILES): CCCCC[C@H](O)/C=C/[C@@H]1[C@@H](CCCCCCC(=O)O)[C@@H](O)C[C@H]1O
- inhibition [1]: -2.9%
- inhibition [2]: -1.3%
- inhibition [3]: 0.1%

Structure (SMILES): CC[C@H](C)C(=O)O[C@H]1C[C@@H](C)C=C2C=C[C@H](C)[C@H](CC[C@@H]3C[C@@H](O)CC(=O)O3)[C@H]21
- inhibition [2]: 0.7%
- inhibition [3]: 10.4%

Structure (SMILES): COc1ccccc1Oc1c(C)oc2c(CN3CCN(CCO)CC3)c(O)ccc2c1=O
- inhibition [1]: -2.3%
- inhibition [2]: -1.2%
- inhibition [3]: 1.4%

Structure (SMILES): CC1(C)O[C@@H]2C[C@H]3[C@@H]4CCC5=CC(=O)C=C[C@]5(C)[C@@]4(F)[C@@H](O)C[C@]3(C)[C@]2(C(=O)CO)O1
- inhibition [1]: -2.6%
- inhibition [2]: -3.3%
- inhibition [3]: -3.9%

Structure (SMILES): S=C(NCCOCCOCCNC(=S)Nc1ccccc1)Nc1ccccc1
- inhibition [1]: 1.9%
- inhibition [2]: 2%
- inhibition [3]: -3.8%

Structure (SMILES): Cc1cnc(NC(=O)C2=C(O)c3ccccc3S(=O)(=O)N2C)s1
- inhibition [3]: 1.4%

Structure (SMILES): COc1ccc(CCNC(=S)NC(=O)/C=C/c2ccc(C)cc2)cc1OC
- inhibition [1]: 0.1%
- inhibition [2]: -1.3%
- inhibition [3]: -7.3%

Structure (SMILES): NCCCC(=O)O
- inhibition [3]: 0.3%

Structure (SMILES): COc1cccc(OC)c1C(=O)NCCSC1CCCCC1
- inhibition [1]: 1.4%
- inhibition [2]: 0%
- inhibition [3]: 5.6%

Structure (SMILES): CC(C)NCC(O)COc1ccc(CC(N)=O)cc1 (configuration not stated)
- inhibition [2]: -1.9%
- inhibition [3]: -2.4%

Structure (SMILES): CCc1cn([C@H]2C[C@H](O)[C@@H](CO)O2)c(=O)[nH]c1=O
- inhibition [1]: -0.5%
- inhibition [2]: -2.2%
- inhibition [3]: 1.6%

Structure (SMILES): CC1(C)C2CCC1(C)C(OCC[N+](C)(C)CC(=O)OC1CCCCC1)C2 (configuration not stated)
- inhibition [1]: -1.7%
- inhibition [2]: -2.1%
- inhibition [3]: -1.9%

Structure (SMILES): COc1ccc(OC(C)C(=O)Nc2ccc([N+](=O)[O-])cc2)cc1 (configuration not stated)
- inhibition [1]: 4%
- inhibition [2]: 1.9%
- inhibition [3]: -0.5%

Structure (SMILES): COc1ccc(NS(=O)(=O)c2ccc(N)cc2)nn1
- inhibition [1]: 7.2%
- inhibition [2]: 2%
- inhibition [3]: -0.1%
